HT1080-NT tox = kills 2HG-producing HT-1080-NT fibrosarcoma cells; AID 686970; 360,000 tested, 1.6% active; Potency, µM (doses to about 46.1 µM), most hits filed as cytotoxic; HT-1080-NT fibrosarcoma viability, CellTiter-Glo ATP luminescence, 48 h;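 note: NT is the 2HG producing partner of a matched IDH1 knockdown line; nearly all actives have a fitted effect of over 55% in size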
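750 cells/well, RPMI + 5% FBS; 2 h settle, compound pin-transfer, 48 h at 37 degrees C. CellTiter-Glo 10 min RT, luminescence. Normalized to DMSO and media-only wells.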
HT1080 IDH1KD tx = kills HT-1080 cells with IDH1 knockdown. HT-1080 IDH1 knockdown viability, ATP luminescence, 48 h. 360,000 tested, 2% active. Potency, µM (top dose mostly 46.1 µM), actives largely listed as cytotoxic
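Assay cells: HT-1080 with IDH1 knockdown, 750 per well, RPMI/5% FBS. Exposure: 48 h at 37 °C following 2 h pre-incubation. Read: CellTiter-Glo luminescence; fitted concentration-response, curve class assigned.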
TDP1 cell CPT = DT40-hTDP1 cell growth loss with CPT; AID 686979; chicken DT40 Tdp1-/-;hTDP1 cells + 20 nM CPT, ATP luminescence, 48 h; 420,000 tested, 12% active; Potency, µM (doses to about 46.2 µM), hits mostly inhibitors; note: nearly all actives have a fitted effect of over 55% in size
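Chicken DT40 Tdp1-/- cells stably complemented with human TDP1 were seeded at 400 cells/well in medium containing 20 nM camptothecin, exposed to pin-transferred compounds, and grown at 37 °C for at least 48 hr. Viability was read as ATP luminescence.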
IL-1B inflam inh = inhibitors of inflammasome signaling (IL-1 beta secretion) | THP-1 LPS/ATP IL-1B secretion, AlphaLISA, 16 h; active compounds read low | activity change, % at 57.5 µM | 360,000 tested, 4.7% active | AID 743279; in the data active = activity change below about -50%; inconclusive = mostly about -30% to -49%
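THP-1 cells pretreated 1 hr with compounds (up to 57.5 uM final), then stimulated with LPS (250 ng/mL final) plus ATP (1.25 mM final); secreted IL-1B measured by AlphaLISA after 16 hr, decreased signal indicating inhibition.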
DT40 TDP1 no CPT = qHTS for Inhibitors of human tyrosyl-DNA phosphodiesterase 1 (TDP1): qHTS in cells in absence of CPT | DT40 Tdp1-/- hTDP1 cells, no CPT, ATP luminescence, 48 h | Potency, µM (series often up to 46.2 µM), most hits filed as inhibitors | 420,000 tested, 15% active; note: nearly all actives have a fitted effect of over 55% in size
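Growth kinetics read by CellTiter-Glo luminescence after ≥48 hr at 37 °C. Cells: DT40 Tdp1-/- stably carrying human TDP1, 400 per well, compound exposure in the absence of CPT (DMSO vehicle).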
A number is an active result; – = inactive; ? = inconclusive; · = not tested or not shown. The list is not random: actives were taken first. Their share in the collection is about 19%. Unless noted, calls come from the whole dose curve; as a rule, active = well fitted curve in the direction sought with a large enough effect; inconclusive = small, poorly fitted or top-dose-only effect, or another doubt; inactive = no such curve, though single readings can be large; an effect the other way counts as inactive or inconclusive.

SMILES	HT1080-NT tox	HT1080 IDH1KD tx	TDP1 cell CPT	IL-1B inflam inh	DT40 TDP1 no CPT
CC1CCN(S(=O)(=O)c2ccc3ncn(CC(=O)N(C)Cc4ccccc4)c(=O)c3c2)CC1	–	–	–	–	–
CCOC(=O)c1c(C)[nH]c(CCC(=O)Nc2ccc(C)c(F)c2)c1C	·	·	20.6µM	·	14.6µM
Cn1c(N)c(C(=O)COC(=O)C2CCCCC2)c(=O)n(C)c1=O	–	–	–	–	–
Cc1c(C(=O)N(C)Cc2ccc(F)cc2)sc(=O)n1Cc1ccccc1C#N	–	–	23.1µM	–	16.4µM
O=C(O)c1ccc(/C=C2\SC(=Nc3ccccc3)N(c3ccccc3)C2=O)cc1	–	–	–	–	–
N#Cc1ccc(-c2ccccc2)nc1SCCN1CCOCC1	–	–	–	-75.3	?
COc1ccc(CCNC(=O)C2CCN(S(=O)(=O)N3CC(C)CC(C)C3)CC2)cc1OC (centres undefined)	–	–	?	–	?
Cc1cc(NS(=O)(=O)c2ccc(N)cc2)nc(C)n1	·	·	–	·	–
Cc1cc(OCC(=O)N(Cc2ccc(N(C)C)cc2)C2CCS(=O)(=O)C2)cc(C)c1Cl (centres undefined)	·	·	?	·	18µM
CCn1ncc(Cl)c1C(=O)NC(=S)Nc1c(C)cc(C)cc1[N+](=O)[O-]	–	–	?	–	23µM
O=S(Cc1ccc(Cl)cc1)c1ccccc1 (centres undefined)	–	–	–	–	–
CNC(=O)c1[nH]cnc1C(=O)N[C@@H](Cc1ccccc1)C(=O)OC(C)(C)C	–	–	?	–	–
O=C(CSc1nnc2ccccn12)Nc1ccccc1[N+](=O)[O-]	–	–	–	–	–
CN1OC[C@@H]2CN(C(=O)C(C)(C)C)[C@H](c3ccc(-c4cccnc4)cc3)C[C@@H]21	–	–	–	–	–
CCc1c(C)sc2c1CCN(C(=O)Nc1ccc(F)c(Cl)c1)C2c1ccc(F)cc1 (centres undefined)	·	·	?	·	16µM
COC(=O)c1c(C)[nH]c(C(=O)/C=C/c2cccc(Cl)c2)c1C	–	–	?	-64	?
N#Cc1ccc(-c2csc(NC(=O)c3cc(-c4cccs4)nc4ccccc34)n2)cc1	–	–	?	?	?
CCCCN([C@H](CO)C(C)C)S(=O)(=O)c1ccccc1Br	–	–	?	–	20.6µM
Cc1ccccc1N(CC(=O)Nc1ccc(F)cc1)S(C)(=O)=O	–	–	–	–	–
COCCNc1nc(NCc2cccc(OC)c2OC)c2sccc2n1	?	–	?	–	12µM
Cc1ccc(-c2nc3cccnc3s2)cc1NS(C)(=O)=O	–	–	?	–	20.6µM
O=C1C2C3C=CC(C3)C2C(=O)N1CCN1CCN(Cc2ccc([N+](=O)[O-])cc2)CC1 (centres undefined)	–	–	?	–	16.4µM
CCOc1ncccc1C(=O)Nc1ccc(OC)c(S(=O)(=O)N2CCCCC2)c1	–	–	?	–	?
O=S1(=O)CC2SC(=S)N(Cc3ccccc3)C2C1 (centres undefined)	–	–	–	–	–
Cc1ccccc1OCC(=O)NNC(=O)C1CC(=O)N(c2ccc3c(c2)OCCO3)C1 (centres undefined)	–	–	?	–	–
SMILES	HT1080-NT tox	HT1080 IDH1KD tx	TDP1 cell CPT	IL-1B inflam inh	DT40 TDP1 no CPT
CC(=O)Nc1ccc(S(=O)(=O)N(Cc2ccccc2)c2ccccc2)cc1	–	?	–	–	?
COc1ccc2[nH]c(C)c(CCNC(=S)Nc3cc(C)cc(C)c3)c2c1	–	–	?	–	?
Cc1ccc(S(=O)(=O)N2CCN(C(=O)c3cc4c(s3)CCCC4)CC2)cc1	–	–	?	–	16.4µM
Cc1ccc(CNC(=O)CS(=O)(=O)c2cn(CC(=O)N3CCOCC3)c3ccccc23)cc1	–	–	–	–	–
O=C(c1ccc(-c2nnc(-c3ccccc3)o2)cc1)N1CCCCCC1	–	–	10µM	–	18µM
O=C(Nc1nnc(-c2ccccn2)o1)c1cccc(Br)c1	–	–	21µM	–	?
CCCCSc1nnc2c(n1)OC(c1ccc(Br)s1)Nc1ccccc1-2 (centres undefined)	·	·	?	·	18.4µM
CCOC1=C2[C@@H](CN(S(=O)(=O)c3ccc(C)cc3)[C@H]2c2ccccc2)[C@H]2C(=O)N(c3ccccc3)C(=O)[C@H]2C1	?	–	–	–	–
O=c1c2c([N+](=O)[O-])cc([N+](=O)[O-])cc2sn1-c1ccc(Br)cc1	–	–	10.3µM	–	?
Cc1c(Cc2ccccc2)sc(/N=C/c2c(O)ccc3ccccc23)c1C(N)=O	?	?	23.1µM	–	?
Cc1ccc2c(CN(C)Cc3ccc(Cl)cc3)cc(=O)oc2c1	–	–	–	–	?
O=C(COc1ccccc1F)N1CCCc2ccccc21	–	–	–	–	–
CC(OC(=O)/C=C/c1ccc2ccccc2n1)C(=O)N(C)c1ccccc1 (centres undefined)	–	–	?	–	?
CCCCCCCCN1C(=O)[C@H](CC(=O)NCc2cccc3ccccc23)C[C@@]2(C(=O)OC)CC(C)(C)CC=C12	?	?	–	–	12µM
CCN(CC)c1ccc(S(=O)(=O)N2CCOCC2)cc1NC(=O)C1CC1	–	–	–	–	–
CSc1nc2ccc(NS(=O)(=O)c3ccc4c(c3)OCCO4)cc2s1	–	–	?	–	23µM
CCNc1ccc(S(=O)(=O)N(C)C)cc1NCC(=O)Nc1ccc(F)c(Cl)c1	–	–	12µM	–	21µM
COc1ccc2c(c1)c(=O)oc1c(C)c(OC(C)C(=O)N[C@@H](Cc3c[nH]c4ccc(O)cc34)C(=O)O)ccc12 (some centres undefined)	–	–	–	–	–
CC(C)CC(=O)Nc1ccc(C(=O)NNC(=S)NC(=O)C2CCCCC2)cc1	7.9µM	?	15µM	–	16µM
C(=C\c1ccncc1)/c1ccccc1	–	–	–	–	–
CC(=O)Nc1nnc(SCC(=O)N2CCc3ccccc32)s1	–	–	–	–	–
COC(=O)C1=C(CS(=O)(=O)c2cc(Cl)ccc2OC)NC(=O)NC1c1ccc(O)c(OC)c1 (centres undefined)	–	–	–	–	–
Cc1c(NC(=O)C(C)OC(=O)c2ccc([N+](=O)[O-])s2)c(=O)n(-c2ccccc2)n1C (centres undefined)	–	–	23µM	–	16µM
Cc1cc(NC(=O)C2CCN(S(=O)(=O)c3ccc(Br)s3)CC2)ccc1Br	·	·	?	·	16µM
COc1ncccc1C(=O)N1CCCC(C(=O)Nc2cccc(-c3ccc(F)cc3)c2)C1 (centres undefined)	–	–	21µM	–	12µM
